Assay outcomes (PubChem)
UbGFP stabilizer: proteasome inhibitors stabilizing ubiquitin-GFP reporter. Ubiquitin-GFP reporter cells, proteasome inhibition, GFP fluorescence; response scale: untreated = 0%, 10 µM MG-132 = 100%. Potency, µM (doses to about 45.9 µM), without a hit: at the top dose activation (GFP accumulation), usual class: activators. 67,000 tested, under 10 active. AID 526; active = well fitted activation curve with a large enough effect, not every such curve was filed as active; inconclusive = small, poorly fitted or top-dose-only effect, or another doubt; inactive = no such curve, though single readings can be large or run the other way; also: potency is read from the fitted curve at half-maximal effect
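U2OS cells stably expressing ubiquitin(G76V)-GFP, seeded overnight in 0.5% FBS medium, were exposed to compounds (qHTS, 46 uM to 2.9 nM) for 4 hr at 37 °C. GFP-positive cells were counted by laser cytometry (488 ex/515 em), normalized between basal and 10 uM MG-132.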
Peg3 imprint: induces erasure of genomic imprints in mouse ES cells. Potency, µM (series often up to 60.7 µM), inactives show top-dose activity change, positive = activation, usual class: activators. actives 0.02% (n = 110,000). mouse ES Peg3-LacZ reporter, beta-gal luminescence, 40 h; also: potency is read from the fitted curve at half-maximal effect
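Readout: BetaGlo luminescence (5 min, room temp) for LacZ from the normally silent maternal Peg3 allele in female Peg3LacZ-Neo ES cells. Cells 300/well, 40 h, 37C, 5% CO2. Data normalized per plate to negative controls.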
p53ts 32C tox: kills p53ts cells at the permissive temperature. H1299-p53A138V at 32C, ATP luminescence viability, 24 h. actives 0.93% (n = 130,000). Potency, µM (doses to about 46.1 µM), for the others: at the highest dose activity change, negative = cytotoxicity, actives largely listed as cytotoxic. AID 924;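 also: potency is read from the fitted curve at half-maximal effect; 0% = DMSO and -100% = full killing by reference compound; nearly all actives have a fitted effect of over 55% in size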
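Cells: H1299 p53ts (A138V), 600/well, pre-incubated 16–30 h at 37C. Cpd up to 46 uM, 24 h, 32C. Readout: ATPlite luminescence, 20 min RT. Normalization: DMSO vs tamoxifen 100 uM. AC50 by Hill equation.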
HBB splicing: alters splicing of the hemoglobin beta chain | HBB splicing reporter cell assay, activation; EGFP reporter with mutant IVS2-654 intron; response scale: normalised to 500 nM splice-correcting PNA | Potency, µM (top dose mostly 46.1 µM), for the others: at the top dose activation, usual class: activators | actives 0.06% (n = 65,000); also: potency is read from the fitted curve at half-maximal effect; 0% is about no effect
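HeLa cells stably expressing EGFP interrupted by mutant beta-globin intron 2 (IVS2-654), 500/well in 2% FCS. Treated with compound for 2 days at 37C. Splicing correction scored as total well GFP intensity (488 nm excitation, 500-520 nm emission); 500 nM antisense PNA served as control.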
GFP derepression: derepresses silenced GFP locus in mouse C127i cells | mouse C127i GFP locus derepression, cytometry, 30 h | Potency, µM (series often up to 46.1 µM), inactives show top-dose GFP derepression (activation) | actives 0.09% (n = 68,000) | AID 597; also: % of control where 0% means no effect
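Murine C127i mammary cells carrying a silenced, stably integrated CMV-driven GFP reporter were treated with compound for 30 hours at 37 C. After PBS washes, GFP-positive cells were counted by laser-scanning microplate cytometry.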
p53ts 39C tox: p53ts cell cytotoxicity, nonpermissive temperature; H1299-p53A138V viability at 39C, ATP luminescence, 24 h; Potency, µM (highest dose often 46.1 µM), for the others: top-dose activity change, negative = cell killing, usual class: cytotoxic; actives 1.5% (n = 130,000); AID 902; also: potency is read from the fitted curve at half-maximal effect; % is scaled to controls: 0 for no effect and ±100 for the full control effect; nearly all actives have a fitted effect of over 55% in size
An asterisk follows results filed as active; u = inconclusive; x = no result shown; ! = not confirmed by another sample; [ ] = another dose, or the depositor's remark. Only some compounds are listed: those with a hit (about 1.6% of all), similar ones and a draw of the others. Unless noted, calls follow the shape of the dose curve; as a rule, active = well fitted curve in the direction sought with a large enough effect; inconclusive = small, poorly fitted or top-dose-only effect, or another doubt; inactive = no such curve, though single readings can be large; an effect the other way counts as inactive or inconclusive.

SMILES | UbGFP stabilizer | Peg3 imprint | p53ts 32C tox | HBB splicing | GFP derepression | p53ts 39C tox
Nc1nc(Cl)nc2c1ncn2[C@@H]1O[C@H](CO)[C@@H](O)[C@H]1O | x | -2% | 20µM* | x | 13%[20.6 µM] | u
CCC(=O)Nc1ccc2oc(-c3cccc(C)c3)nc2c1 | 9% | -91% | 13µM* | -1% | 0% | u
CC(C)Oc1ccc(C(=O)Nc2nnc3n2CCS3)cc1 | x | -69%[10.9 µM] | u | x | x | 13µM*
Cc1cccc(Cn2c(N(C)Cc3ccccc3)nc3c2c(=O)[nH]c(=O)n3C)c1 | 9% | -46% | 6.3µM* | 0% | x | 5µM*
COc1ccc(C(=O)Nc2ccccc2C(N)=O)cc1 | -5% | -68% | 13µM* | -2% | -3% | 13µM*
COc1ccc(-c2cc(C(=O)N3CCN(c4ccccn4)CC3)c3ccccc3n2)cc1 | -7% | -21% | 13µM* | 1% | 0% | 13µM*
COc1cccc(Nc2ncc3nc(-c4cccs4)c(=O)n(-c4ccccc4)c3n2)c1 | u | u | -15% | 10µM* | 4µM* | -21%
COc1ccccc1NC(=O)CSc1nnc(NC(=O)NC2CCCCC2)s1 | x | -6%[10.9 µM] | u | x | x | 7.9µM*
COc1ccc(-n2c(SCC(=O)N3CCCCC3)nnc2-c2cccnc2)cc1 | -2% | -3% | 0% | -1% | -1% | 3%
CCOc1ccc(-c2cc(C(=O)N3CCN(c4ccc(C)cc4)C(C)C3)c3ccccc3n2)cc1 (stereo not given) | x | -20%[10.9 µM] | 16µM* | x | x | 20µM*
Cc1ccccc1-c1nc2cc(N)ccc2o1 | 4% | -57% | u | 0%[57.5 µM] | 1% | u
O=C(NCc1ccccc1Cl)c1cccc(C(F)(F)F)c1 | x | x | -25% | x | x | 16µM*
Cc1cccc(C(=O)Nc2cccc(C(=O)OCc3cc(=O)n4nc(C(C)C)sc4n3)c2)c1 | x | -6%[10.9 µM] | 1% | x | x | -12%
Cc1ccc(Nc2ncnc3c2cnn3-c2ccc(C)cc2)cc1 | x | -7%[10.9 µM] | 8% | x | x | 2%
CCCN(CCC)c1nc(NC2CCN(C(=O)OCC)CC2)nc(OC)n1 | -5% | -25% | 48% | -1% | 0% | 20µM*
Cc1ccc(CSc2nc3cccnc3n2Cc2ccc(C(=O)NCc3ccco3)cc2)cc1 | x | x | 5.6µM* | x | x | x
CC(=O)NCCc1ccc(O)c(O)c1 | 1% | -15% | -13% | 0% | 1% | -1%
COc1ccc(S(=O)(=O)Nc2cccc(-c3ccc(N4CCC(C)CC4)nn3)c2)cc1OC | x | -16%[10.9 µM] | 3.2µM* | x | x | 2.5µM*
COc1ccc(NC(=O)c2c(NCc3ccc(C)o3)sc3c2CCC(C)C3)c(OC)c1 (stereo not given) | x | -24%[10.9 µM] | u | x | x | 20µM*
Cc1ccc(OCCSc2nc(-c3ccccc3C)nc3cc(=O)[nH]n23)cc1Cl | x | 23%[10.9 µM] | 8% | x | x | 25µM*
c1ccc(-c2noc(-c3cccnc3)n2)nc1 | -3% | -92% | 13µM* | -1% | -1% | 13µM*
CCOC(=O)C1C(=O)CC(C)(O)C(C(=O)OCC)C1/C=C/c1ccccc1 (stereo not given) | -7% | -8% | 2% | -1% | 2% | -2%
Cc1ccc(S(=O)(=O)c2c(C)nn(C(C)(C)C)c2OC(=O)C(C)(C)C)cc1 | 9% | -13% | -2% | -1% | 4% | 7%
Cc1ccc(NC2=C/C(=N\S(=O)(=O)c3cccs3)c3ccccc3C2=O)c(C)c1 | x | x | 3.2µM* | x | x | 7.1µM*
Cc1ccc(Nc2nc(N)nc(CSc3nnnn3-c3ccccc3)n2)cc1 | -9% | -13% | 8% | 0% | 0% | 12%
SMILES | UbGFP stabilizer | Peg3 imprint | p53ts 32C tox | HBB splicing | GFP derepression | p53ts 39C tox
Cn1cc(-c2cc3n(n2)CCC(=O)N3CCCC(=O)Nc2ccccc2Cl)c2ccccc21 | x | -9%[10.9 µM] | 4% | x | x | -23%
O=C(NCc1cccnc1)C(=O)NCC(c1cccnc1)N1CCN(c2ccc(F)cc2)CC1 (stereo not given) | x | -8%[10.9 µM] | 37% | x | x | u
Cc1ccc(S(=O)(=O)Nc2cc3c(C(=O)OCc4ccccc4)c(C)oc3c3ccccc23)cc1 | x | -12%[10.9 µM] | 1% | x | x | -21%
CS(=O)(=O)Nc1ccc(-c2nc3ccccc3s2)cc1 | x | -69%[10.9 µM] | 4µM* | x | x | 2µM*
Cc1cc(N2CCN(C)CC2)nc2ccc(NC(=O)Nc3ccc(Cl)cc3)cc12 | x | -6%[10.9 µM] | -14% | x | x | -11%
COc1ccccc1Nc1nn2c(=O)c3ccc(C(=O)NCCc4ccccc4)cc3nc2s1 | x | -34%[10.9 µM] | 3.2µM* | x | x | 3.2µM*
O=C(Nc1ccc2c(c1)nc1n2CCOC1)c1ccccc1 | x | -52% | 13µM* | 1%[0.369 µM] | 0% | 16µM*
CC1(O)CC2C(CC1O)C2(C)C (stereo not given) | x | -7% | -2% | x | x | 11%
CC(C)OCCCNC(=O)CSc1c2c(nc3ccc(Cl)cc13)CCCC2 | x | -4%[10.9 µM] | 13µM* | x | x | u
c1ccc(-c2noc(-c3ccc4c(c3)OCO4)n2)nc1 | 2% | -92% | 0.63µM* | 0% | 3% | 1µM*
CCc1nn(CC(=O)NCc2cccc(OC)c2)c(=O)c2cc3cc(F)ccc3n12 | x | -9%[10.9 µM] | -2% | x | x | -18%
Cn1nnc(NC(=O)c2ccc3ccccc3c2)n1 | x | x | u | x | x | -19%
CC1=C(c2ccc(C(C)C)cc2)S(=O)(=O)N=C1N1CCC(C(=O)Nc2ccc(C)cc2)CC1 | x | -22%[10.9 µM] | u | x | x | 13µM*
O=C(c1cc2ccccc2o1)N1CCCCCC1 | 5% | -51% | -4% | 0% | 3% | 0%
Cc1cc(NC(=O)c2noc3c2CCCC3)n(-c2ccccc2)n1 | 5% | -10% | -14% | 0% | -3% | -4%
COC1=CC(=O)C=C(OC)C1=O | x | -39% | u | x | x | 16µM*
COc1ccc(-c2cnc(SCC(=O)Nc3ccc4c(c3)OCO4)n2Cc2ccco2)cc1 | 5% | -22% | 1% | -1% | 0% | 36%
COc1ccc(S(=O)(=O)Nc2cc3c(cc2N2CCOCC2)n(C)c(=O)n3C)cc1 | x | 11%[10.9 µM] | 1% | x | x | -23%
c1ccc(CNc2ccnc(-c3ccc4c(c3)OCO4)n2)cc1 | 2% | -15% | u | 0% | 2%[9.22 µM] | u
